Assay results published in ChEMBL document CHEMBL4513216, “Probing the Open Global Health Chemical Diversity Library for Multistage-Active Starting Points for Next-Generation Antimalarials” (ACS Infect Dis, 2020).
Among all 65,000 compounds or so, about 2,100 (3.2%) showed an effect of 50% or more. The median lay at about -52%. The sample as a whole holds a higher share of strong results than the screen did.

Tested on: Plasmodium falciparum
Assay: Screen against P. falciparum Asexual Blood Stage (ABS), at 5uM
Assay type: functional, Dd2
Conditions: tested at 5 uM

SMILES	INHIBITION
CCOc1cc(CN(C)CCC(=O)OC)ccc1OC(F)F	-133%
COC(=O)[C@H]1C[C@@H](O)CCN1S(=O)(=O)c1cc(C)c(Cl)cc1C	-190%
CNS(=O)(=O)c1cccc(C(C)NCc2ccc(F)c(F)c2)c1 (centres undefined)	11.1%
Cc1ccsc1C(=O)NCc1ccnc(C2CCCOC2)n1 (centres undefined)	-57.8%
NC(=O)Cn1ccc(O)c(Cc2ccc(Cl)cc2Cl)c1=O	-144%
CCOCCCC(=O)NCC(c1ccccc1)N1CCc2sccc2C1 (centres undefined)	-59.8%
C=C(C)CNC1CCCN(Cc2noc(C3CC3)n2)C1 (centres undefined)	32.4%
CN1[C@@H](C(=O)NCC2CC2)C[C@H]2CN(Cc3cccc(C#N)c3)C[C@H]21	27.2%
O=S(=O)(NCc1ccccc1)N(Cc1ccccn1)CC1CCCO1 (centres undefined)	-181%
Cc1nc(-n2cnnc2)ccc1-c1cccc2c1CCNC2	68.7%
O=S(=O)(NC1CCC12CCN(CC1CCOCC1)CC2)c1ccccc1 (centres undefined)	-62.3%
C[C@@H]1CN(CCC(=O)N(C)Cc2ccccc2)CC[C@@]1(O)C1CCC1	22.8%
CC(O)(CN1CCN(CCO)CC1)c1cccc(C(F)(F)F)c1 (centres undefined)	45.7%
CCC(CN1CCCC1)NC(=O)C1(c2ccc(F)cc2)CC1 (centres undefined)	59.1%
O=C(CCc1ccsc1)NCC1CCN(Cc2cccs2)CC1	59.5%
Cc1n[nH]cc1CNCC1(c2ccc3c(c2)OCO3)CCOCC1	-37.3%
COc1ccccc1C1(CNc2nnc(C)c(C)c2C#N)CCCC1	58.4%
Cc1nc(C(=O)NC2CCN(CCOc3ccc(Br)cc3)CC2)cs1	50%
Cc1cccc(CN2CCC3(CCCN(C(=O)N(C)C)C3)C2=O)n1 (centres undefined)	-86.4%
COc1ccc(CN(C)[C@@H]2CN(C(=O)c3cncs3)C[C@H]2O)cc1	-40.5%
Cn1cccc1CN1CCC2(CC1)CN(c1ncccn1)CCO2	-28.5%
Clc1cc(CN2CCCC2Cn2cncn2)c2ncccc2c1 (centres undefined)	2.88%

SMILES	INHIBITION
CSCC(=O)N(C)Cc1noc(-c2ccccc2)n1	-229%
CCCN(CCOC)C(=O)c1cc(Cn2c(C)nc3ccccc32)[nH]n1	-11.8%
c1ncc2c(n1)CN(Cc1nc(-c3ccoc3)no1)CC2	58.7%
O=C(NCC1CCS(=O)(=O)C1)c1ccco1 (centres undefined)	-48%
COc1ccc(C2=CCN(C(=O)CN(CC(N)=O)C(C)C)CC2)cc1	-68.8%
CN1CCC(c2cccc(Cc3ccc(C(F)(F)F)cc3)n2)CC1	52.5%
O=C(C1CCCC1)N1C[C@@H](c2ccsc2)[C@@H]2CN(C3CCCC3)CC[C@@H]21	54.7%
CCc1nc(C2CCCN2CCCS(=O)(=O)c2ccccc2)no1 (centres undefined)	48.7%
CC(CN1CCOCC1)n1cncc1-c1cnn(Cc2ccccc2)c1 (centres undefined)	-46.1%
O=C(NCC(=O)N1CCCc2ccccc21)c1c(O)cc(F)cc1F	-115%
COc1cccc(CN2CCCC(Nc3cccc(F)c3)C2)c1O (centres undefined)	67.3%
CCSc1ncc(-c2cc(C3CC3)nc(N)c2C#N)cn1	4.79%
CN(C)CC1CSCCCN1S(=O)(=O)c1ccc(C(F)(F)F)cc1 (centres undefined)	60.7%
COCCN1CCC(NC(=O)Nc2cccc(F)c2)C1 (centres undefined)	-54.6%
Cc1ccc(C(C)C(=O)N2CCCN(Cc3cscn3)CC2)cc1 (centres undefined)	57%
COCCN1C[C@@H]2CN(S(=O)(=O)c3cccs3)C[C@@H]2C1=O	-43.2%
O=C(C1NCCc2[nH]cnc21)N1CCC2(C=Cc3ccccc32)CC1 (centres undefined)	-16.1%
CC(c1nc(C2CC2)no1)N1CCN(Cc2noc(C3CC3)n2)CC1 (centres undefined)	-55.4%
CC1CCCN(CCNC(=O)c2ccn(-c3ccc(F)cc3)n2)C1 (centres undefined)	50.2%
COc1cccc(CN2CCCC2c2cccc(F)c2)c1OC (centres undefined)	55.4%
CN(Cc1cccnc1)C1CC2(CCN(Cc3cccnc3)CC2)C1	-8.45%
O=S(=O)(N1CCCC1)N1CC[C@H](c2ccccc2)[C@H]2NCCCC[C@H]21	48.5%

SMILES	INHIBITION
COCCN1CCC(NC(=O)NCC2(c3cccc(F)c3)CC2)C1 (centres undefined)	-77.2%
C[C@]1(O)CN(CCC(N)=O)CC[C@@H]1Oc1cccc(F)c1	-39.3%
Cc1cnn(CC2CN(Cc3cccc(OC(C)C)c3)CCO2)c1 (centres undefined)	35.5%
CC(C)(C)C1CCC(NCCN2CCOCC2)CC1 (centres undefined)	56.3%
Cc1cnn(CCNCc2csc(-c3ccc(F)cc3)n2)c1	-58%
CCn1cc(CNC(=O)CCn2ncc3c(Cl)cccc32)cn1	-21.7%
N#CC1(NC(=O)c2ccc(F)c(Br)c2)CCSC1 (centres undefined)	-155%
CC(C#N)CSc1ccccc1NCC(=O)Nc1ccccc1 (centres undefined)	-67.8%
CCOc1ccc(NC(=O)NCCS(=O)(=O)CC)cc1C	4.65%
NC(=O)Cn1cc(NC(=O)N2CCN(c3ccccc3)CC2)cn1	63.7%
COc1ccccc1-c1nccnc1C1CCN(C(C)=O)CC1	-20.5%
COc1c(CNC2CCCOc3ccccc32)c(C(C)C)nn1C (centres undefined)	52.2%
CCc1ccc(S(=O)(=O)NCC2CCN(c3cnccn3)CC2)s1	-103%
Cc1cc(N2CCCN(c3nc(C)nc(C)c3C)CC2)ccn1	58%
Cc1cc(NC(=O)N(C)CCN2CCN(c3ccccc3)CC2)on1	-47.3%
Cc1cccn2c(CC(=O)N3CCC(CCn4cccn4)CC3)cnc12	-1.65%
CN(C)CCCn1ccc(-c2cccc(-c3cncnc3)c2)n1	14.5%
Cn1ncc2c(NC3CCCN(C(=O)C4CC4)C3)nc(C(C)(C)C)nc21 (centres undefined)	-74%
Cc1ccc(CCC(=O)N2CCC(Nc3cccnn3)CC2)cc1	-69.1%
Cc1c(C)n(Cc2ccncc2)c2nc3c(c(N)c12)CCCCCC3	28.3%
COCC(=O)N1CCC2(CCC2NS(=O)(=O)c2ccccc2)CC1 (centres undefined)	-23.9%
CC(=O)c1ccc(OCC(=O)NS(=O)(=O)c2ccc(C)s2)cc1	-93.5%

SMILES	INHIBITION
Cc1ccc(C(=O)N2CCC3(CC2)CC(N2CCOCC2)C3)cc1	-158%
CC(C)N(C)C(=O)C1CCN(Cc2cnc3ccccn23)CC1	-38.4%
COc1cccc(C(=O)N2CC[C@@H]3[C@H](CC2)N(C)CCS3(=O)=O)c1	-72.7%
NC(=O)c1nc2c(s1)CCN(C(=O)Nc1cccc(Cl)c1)CC2	-91.8%
CCN1CCn2c(C)cnc2C12CCN(C(=O)CC(C)C)CC2	-55.6%
COc1cccc(-c2ccnc(C3CCNCC3)c2)c1	-73.8%
O=C(c1cocn1)N1CC[C@H]2OCC[C@@]2(COc2ncccc2F)C1	-34.6%
CCN1CCC(CNC(=O)C2(c3cccc(C)c3)CC2)C1 (centres undefined)	0.0435%
Cc1ccc(CN2CCc3c(nnn3C)C2COCc2ccccc2)s1 (centres undefined)	-109%
Cc1csc2c(C3CCCN(C(=O)CCn4ccnc4)C3)nc(C)n12 (centres undefined)	-97.3%
COC(=O)c1cc(C(=O)N2CCCC(C)C2)n(-c2ccccc2)n1 (centres undefined)	50.2%
CN1CCCCC1c1cncc(N2CCC(O)CC2)n1 (centres undefined)	-68.9%
Cc1cnn(CCNCCCOc2ccc(C#N)cc2)c1	65.9%
CC(C1CCN(Cc2ccc(OC(F)F)cc2)CC1)N1CCOCC1 (centres undefined)	-26.3%
C[C@@H](O)[C@H](NC(=O)c1csc2nc(-c3ccccc3F)cn12)C(N)=O	-41.1%
Cc1nc(NCc2ccccn2)c2c(n1)c(C)nn2C	-26.7%
CC(C)[C@@H]1CN(S(=O)(=O)Cc2ccccc2)C[C@H]1C(=O)O	-80.4%
COc1ccc(C)cc1CN(Cc1ncc(C)o1)C1CCN(C)C1 (centres undefined)	38.7%
CN(C)c1ncccc1CNC(=O)N1CCCC1CN1CCCC1 (centres undefined)	-122%
Cn1cnc2c1CCN(Cc1csc(-c3ccco3)n1)C2	51.3%
CN1CCN(C(=O)[C@H]2CC[C@@H]3[C@@H](CCN3Cc3ccsc3)O2)CC1	-1.36%
Cc1nn(CCO)c(C)c1CNC1CCC(C)(C)c2ccccc21 (centres undefined)	69.2%

SMILES	INHIBITION
CCc1c(C)nc2ccccc2c1N1CCC(C(=O)NC)CC1	52.7%
CC(C)(O)CN1CCN(C(=O)c2ccc(Cl)c3cccnc23)CC1	-2.98%
CCC(NC(=O)c1ccco1)c1ccccc1OCC(=O)N1CCCC1 (centres undefined)	-51.4%
Cc1cc(C)n(CC(=O)NC(Cc2ccsc2)c2ccccn2)c(=O)n1 (centres undefined)	-151%
C1CC(c2noc(C3CC3)n2)N(Cc2nnc(C3CC3)o2)C1 (centres undefined)	-1.02%
COc1cc(N2C[C@H]3CCC[C@@H](CN4CCCC4)[C@H]3C2)ncn1	-13.2%
CC(C)N1CCC(CNCc2c[nH]nc2C(C)(C)C)C1 (centres undefined)	-90.2%
CCc1cccc(N2CCC(NC(=O)c3ccco3)CC2)c1	60.4%
COc1cccc(CNC2CCSC2)c1OC (centres undefined)	-18.4%
Cn1c(CN2CCOCC2)cc(=O)c(O)c1CN1CCCCC1	-211%
OCC1CCN(C[C@@H]2CN(C3Cc4ccccc4C3)C[C@@H]2CO)CC1	66.4%
COCCN1CC[C@@H]2OC[C@H](C(=O)N(C)Cc3ccccn3)C[C@@H]2C1	11.1%
CCc1ccccc1N1CC(c2nnc(N)s2)CC1=O (centres undefined)	-94.9%
Cc1ccc(-c2nn(C)c(C(=O)O)c2Br)cc1	-38.6%
CC(C)n1nc(CN2CCCC2)c2c1CN(CC1CC1)CC2	55.7%
CCOc1ccccc1C1CCCN1 (centres undefined)	-8.92%
Cc1noc([C@@H]2CC[C@@H]3[C@@H](CCN3c3nnc(C)s3)O2)n1	-97.1%
Cc1cc(NCCN2CCNC2=O)nc2cc3c(cc12)CCC3	-14.4%
CCN1CCc2cc(-c3cncn3CCNC3CCS(=O)(=O)C3)ccc21 (centres undefined)	3.68%
Cn1ccnc1CN1CCC(c2ccnc(-c3cccc(O)c3)c2)C1 (centres undefined)	30.7%
COCC(=O)NC(c1ccc(Cl)cc1)C(F)(F)F (centres undefined)	7.67%
